Bioassay records (PubChem BioAssay)
TIM10 inh – growth inhibitors of isogenic TIM10 control yeast, primary screen, counter-screen for tim10-1 yeast inhibitor project, luminescence, uHTS. S. cerevisiae TIM10 strain growth, BacTiter-Glo luminescence, 24 h. actives 1.4% (n = 330,000). AID 463195, 2010. inhibition, % at 10 µM;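 active means inhibition of 40% or more at the single tested concentration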;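 further: wild-type TIM10 isogenic control strain grown at permissive 25 °C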
NALP1 yeast inh – NALP1 inflammasome inhibitors in reconstituted yeast, colorimetric, S. cerevisiae, triplicate retest; S. cerevisiae NALP1/ASC/caspase-1 growth, X-gal OD620, 72 h; actives 0.61% (n = 280,000); inhibition, % at 10 µM; in the data active means inhibition mostly above about 24%, no sharp cut-off; inactive means mostly below about 32%
tim23-1 inh – growth inhibitors of tim23-1 mutant yeast, primary screen, luminescence, uHTS; S. cerevisiae tim23-1 growth, BacTiter-Glo luminescence, 24 h; inhibition, % at 20 µM; actives 1.3% (n = 330,000);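 active means growth inhibition of the mutant yeast at or above 50%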;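 further: temperature-sensitive mutant grown at 25 °C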
NALP3 yeast inh – NALP3 inflammasome inhibitors in reconstituted yeast, primary screen, luminescence, uHTS; inhibition, % at 10 µM; Yeast reconstituted NLRP3/ASC/caspase-1, beta-gal luminescence, 24 h; actives 0.39% (n = 330,000);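 active means inhibition of 50% or more; inactive means inhibition below 50%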
tim10-1 inh – growth inhibitors of tim10-1 mutant yeast, primary screen, luminescence, uHTS | S. cerevisiae tim10-1 ts strain growth, BacTiter-Glo, 24 h | AID 463190, 2010 | inhibition, % at 20 µM | actives 2.2% (n = 330,000);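 active means inhibition of at least 40%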;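 further: mutant grown at 25 °C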
Each line names hits and unclear results; the compound was inactive in the other large screens. A selection: hits, their analogues and other compounds. The true share with any hit is near 4.1%.

CCOC(=O)N1CCN(CC(O)COc2ccccc2C(C)CC)CC1 (stereo not given)	NALP1 yeast inh 26
O=C(CSc1nnc(-c2ccccc2F)o1)NC(=O)Cc1ccccc1	none (no result: NALP1 yeast inh)
Cc1nc2cccc(C(=O)NC3CCCCC3)c2o1	NALP1 yeast inh 32
CC1(C)SC[C@H](C(=O)Nc2cccc(Cl)c2)N1C=O	NALP1 yeast inh 37
O=C(Cn1ncc2c1-c1ccccc1OC2)Nc1cccc(Cl)c1	NALP1 yeast inh 38
CCCOc1ccc(C(=O)N/N=C/c2ccc(-c3ccc(S(=O)(=O)Nc4ncccn4)cc3)o2)cc1	NALP1 yeast inh 43
Cc1ccccc1-c1noc(-c2ccccc2C(=O)NCc2ccco2)n1	NALP1 yeast inh 39
COc1ccc(C2(CNC(=O)Cc3ccc(OC)c(OC)c3)CCOCC2)cc1	NALP1 yeast inh 25
Clc1ccc(OCCOCCN2CCc3ccccc3C2)c(Cl)c1	NALP1 yeast inh 56
Cc1cc(C)n(-c2nnc(NC(C)(C)C)nn2)n1	none
COC(=O)[C@]1(C)N[C@H](CN(C)C(=O)c2ccc(F)cc2)[C@@H]2C(=O)N(C)C(=O)[C@@H]21	none (no result: NALP1 yeast inh)
CCOCCCNCc1ccc(OCc2ccccc2Cl)cc1	NALP1 yeast inh 52
Cc1cc(N/N=C/c2ccc(F)cc2)nc(NCc2ccccc2)n1	none
O=C(c1c[nH]c2ccccc12)C(Cl)c1ccccc1 (stereo not given)	NALP1 yeast inh 45
CCC1C/C(=C\c2cccnc2)C(=O)/C(=C/c2cccnc2)C1 (stereo not given)	NALP1 yeast inh 76 (no result: TIM10 inh, tim23-1 inh, NALP3 yeast inh, tim10-1 inh)
CC(C)CCNC(=O)C(NS(=O)(=O)c1ccc2c(c1)c(=O)n(C)c(=O)n2C)c1ccccc1 (stereo not given)	NALP1 yeast inh 44
COc1ccc(C(=O)NCCNC(C)=O)cc1S(=O)(=O)NCc1ccc(Cl)cc1	NALP1 yeast inh 28.2
COc1cccc(-c2cc(C(=O)NCc3ccco3)no2)c1	NALP1 yeast inh 29
O=c1[nH]c2cc(S(=O)(=O)CCO)ccc2o1	none
Cc1cccc(C)c1NC(=O)CN1C(=O)S/C(=C\c2cccn2C)C1=O	NALP1 yeast inh 39.8
CC(=O)c1ccc(OCC(O)CN2CCN(Cc3ccccc3)CC2)cc1 (stereo not given)	NALP1 yeast inh 41
O=C(Oc1oc(-c2ccco2)nc1C=Nc1ccccc1)c1ccoc1	none
CCN(Cc1ccccc1)C(=O)c1cc2c(=O)oc3ccc(C)cc3c2s1	NALP1 yeast inh 42
Cc1cccc(NC(=O)CSc2nnc(C)c(C)n2)c1	none
Cn1ncc(S(=O)(=O)Cc2ccccc2)c(Cl)c1=O	NALP1 yeast inh 108
Cc1noc(C)c1C(=O)OC(C)C(=O)N(C)c1ccccc1 (stereo not given)	none (no result: NALP1 yeast inh)
O=C(c1ccco1)N1CCN(C(=O)c2ccc(CS(=O)c3ccc(F)cc3)o2)CC1 (stereo not given)	NALP1 yeast inh 44
Cc1ccc(Nc2nc3c([nH]2)c(=O)n(C)c(=O)n3C)cc1	none
CC(C)COc1cccc(C(=O)N(C)CC(=O)Nc2cccc3ccccc23)c1	none (no result: NALP1 yeast inh)
CCOC(=O)C1=C(C)NC(=O)NC1c1ccc(-c2ccc(Cl)cc2)o1 (stereo not given)	none
O=C1C2CCCN2C(c2ccc(F)c(F)c2)N1c1cccc(Cl)c1 (stereo not given)	NALP1 yeast inh 44
COC(=O)c1ccc(C(C(=O)NC2CCCCC2)N(Cc2ccc(F)cc2)C(=O)Cc2cccs2)cc1 (stereo not given)	none
O=c1[nH]c2cc3c(cc2cc1C(c1nnnn1Cc1ccccc1)N1CCN2CCCC2C1)OCCO3 (stereo not given)	NALP1 yeast inh 29
Cc1cc(NC(=O)Nc2cccc(C(F)(F)F)c2)n(C)n1	NALP1 yeast inh 32
O=c1[nH]c2cc3c(cc2cc1C(c1nnnn1Cc1ccccc1)N1CCCCCC1)OCCO3 (stereo not given)	none
Cc1ccc(S(=O)(=O)NNC(=O)C2COc3ccccc3O2)cc1C (stereo not given)	NALP1 yeast inh 40
CN1/C(=C/C(=O)CSc2ccccc2C(=O)O)C(C)(C)c2ccccc21	NALP1 yeast inh 44.9
COc1ccc(OC)c(NC(=O)C2CCN(S(=O)(=O)c3ccc4c(c3)OCCO4)CC2)c1	none (no result: NALP1 yeast inh)
N#Cc1nc(Cc2ccccc2)oc1NCc1cccnc1	none
COc1ccc(CCNC(=O)COc2ccc3c(C)cc(=O)oc3c2)cc1OC	none
O=C(COC(=O)/C=C/c1cccc(Cl)c1)NC1CC1	none (no result: NALP1 yeast inh)
CC(=O)Nc1nc2ccc(Br)cc2s1	NALP1 yeast inh 28.8
CN1CCN(C2Cc3cc(F)ccc3Sc3ccc(Cl)cc32)CC1 (stereo not given)	none (no result: NALP1 yeast inh)
CCOC(=O)c1c(N)nn(C(=O)CC)c1-c1ccccc1	none
CC1CC(C)CN(Cc2nc(N)nc(Nc3ccc4ccccc4c3)n2)C1 (stereo not given)	none
O=C(Nc1ccccc1)N1CCc2ccccc2C1	NALP1 yeast inh 50
NS(=O)(=O)c1ccc(CCNC(=O)CCCCCn2c(=S)[nH]c3ccc(Br)cc3c2=O)cc1	none
CCN(C(=O)COC(=O)c1ccc[nH]c1=O)c1cccc2ccccc12	none (no result: NALP1 yeast inh)
OCC1(CC2CCCCO2)CCN(C/C=C/c2ccccc2)CC1 (stereo not given)	NALP1 yeast inh 39
Cc1ccc(/C=C/C(=O)c2ccc(O)cc2)cc1	none
CN(C)CCNc1ncnc2c1sc1nc(-c3ccccc3)c3c(c12)CCCC3	NALP1 yeast inh 45
CCOc1ccccc1NC(=S)NC1CC2CCC1C2 (stereo not given)	none
O=C1NCC(c2ccccc2)C1C(=O)N/N=C/c1ccc(Cl)s1 (stereo not given)	NALP1 yeast inh 37
COc1cc2[nH]c3ccccc3c2cc1C	NALP1 yeast inh 22
CC1(c2nnc(-c3cccc(Cl)c3)o2)CC(c2ccccc2Br)=NO1 (stereo not given)	none
Cc1ccc(-c2cc(C(=O)NCCN3CCOCC3)c3ccccc3n2)o1	none
N#Cc1ccc(C(=O)OCCc2cc3ccccc3c(=O)o2)cc1	none (no result: NALP1 yeast inh)
O=C(/C=C/c1cccc([N+](=O)[O-])c1)Nc1ccccn1	NALP1 yeast inh 23
Cc1ccc(S(=O)(=O)N2CCN(CC(=O)Nc3ccc4c(c3)CCC4)CC2)cc1C	none
Cc1ccc(-c2nnn(CC(=O)Nc3nnc(C(C)C)s3)n2)cc1	NALP1 yeast inh 37
Cc1cccc(N2C(=NC(=O)c3ccccc3)SC3CS(=O)(=O)CC32)c1 (stereo not given)	none
COc1ccc(CC(=O)N2CCc3cc(OC)c(OC)cc3C2C)c(OC)c1 (stereo not given)	none
COc1ccc(C(=O)/C=C\N2CCOCC2)cc1	none
O=C(Nc1ccc(Cl)cn1)C1CC1	none
